PubChem BioAssay (NCATS)
Inconclusive results are not listed. Active and inactive are the calls of the source. Unless noted, calls come from the whole dose curve; as a rule, active = well fitted curve in the direction sought with a large enough effect; inconclusive = small, poorly fitted or top-dose-only effect, or another doubt; inactive = no such curve, though single readings can be large; an effect the other way counts as inactive or inconclusive.

Key:
[1] = P-glycoprotein substrates identified in KB-8-5-11 adenocarcinoma cell line, qHTS therapeutic library screen (AID 1346987); note: series mostly up to about 44 µM; nearly all actives have a fitted effect of over 65% in size
Outline: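 Luminescence from CellTiter-Glo, read 5 min after addition, quantified survival of KB-8-5-11 (P-gp-overexpressing) cells exposed to compounds for 72 h. AC50 was derived from concentration-response curves.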

[2] = molecular target: Atrial natriuretic peptide receptor 1 (Homo sapiens) (UniProt P16066); experiment: Natriuretic polypeptide receptor (hNpr1) antagonism - Pilot screen (AID 1347049; calls by dose curve;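 note: HEK293 cells with hNpr1 and GloSensor cGMP luciferase stimulated by 0.1 nM hNppA; agonist-evoked cGMP luminescence read 20 min after hNppA addition; series mostly up to about 58 µM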)
Outline: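 Cells expressing receptor plus cGMP biosensor are seeded and incubated overnight at 37C, then loaded with GloSensor reagent (2% final) at room temperature for 2 h. Library compounds go on for 30 min. A pre-read precedes agonist (hNppA, 0.1 nM final) and a 20-min readout.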

[3] = molecular target: Atrial natriuretic peptide receptor 2 (Homo sapiens) (UniProt P20594); experiment: Natriuretic polypeptide receptor (hNpr2) antagonism - Pilot subtype selectivity assay (AID 1347050; calls by dose curve)
Outline: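 Read-out: GloSensor luminescence (CCD imager), baseline vs post-stimulation. HEK293 cells expressing hNpr2; compounds pre-incubated 30-50 min at ambient temperature; hNppC 1 nM final, 20 min.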

[4] = NS1 protein of Zika virus - qHTS assay to identify small molecule inhibitors in human HEK 293 cells (AID 1347053); note: series mostly up to about 46 µM; nearly all actives have a fitted effect of over 55% in size
Outline: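 Read-out is a two-antibody TR-FRET for ZIKV NS1, normalized between uninfected cells and infected cells. Compound added 1 h before MR766 infection at MOI 0.5; human HEK 293 cells incubated 24 h, 37 C.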

[5] = molecular target: T1, Tyrosine-protein phosphatase non-receptor type substrate 1 (Homo sapiens) + Leukocyte surface antigen CD47 (Homo sapiens) (UniProt P78324+Q08722); experiment: CD47-SIRPalpha protein protein interaction - LANCE assay qHTS validation (AID 1347057; active = well fitted curve in the direction sought with a large enough effect in the signal ratio, with a control signal flat, not every such curve was filed as active; the % refers to the signal ratio; note: series mostly up to about 38 µM)
Outline: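 Inhibition of soluble CD47/SIRPalpha ectodomain association by titrated compounds, measured as 665/615 nm time-resolved FRET ratio after sequential 30 min room-temperature incubations.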

[6] = molecular target: T1, Tyrosine-protein phosphatase non-receptor type substrate 1 (Homo sapiens) + Leukocyte surface antigen CD47 (Homo sapiens); experiment: CD47-SIRPalpha protein protein interaction - Alpha assay qHTS validation (AID 1347059);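 note: bead proximity luminescence from CD47 binding SIRPalpha after compound preincubation with SIRPalpha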
Outline: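 In PBS (pH 7.4) with 0.05% IGEPAL CA-630, compound is preincubated with biotin-Avi-SIRPalpha ectodomain before His-CD47 ectodomain and affinity beads are added. Light-protected room-temperature incubations; AlphaScreen readout.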

[7] = Natriuretic polypeptide receptor (hNpr1) antagonism - Pilot counterscreen GloSensor control cell line (AID 1347045; calls by dose curve; note: series mostly up to about 38 µM)
Outline: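 Cells were first seeded and incubated overnight at 37C, then loaded with 2% GloSensor substrate for 2 h. Compounds were added for 30 min at room temperature, followed by a baseline read, 50 uM SNP and a final read after 20 min.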

Measured: Potency

T1 sequence (P78324 whole entry, looked up, the tested form may be a part): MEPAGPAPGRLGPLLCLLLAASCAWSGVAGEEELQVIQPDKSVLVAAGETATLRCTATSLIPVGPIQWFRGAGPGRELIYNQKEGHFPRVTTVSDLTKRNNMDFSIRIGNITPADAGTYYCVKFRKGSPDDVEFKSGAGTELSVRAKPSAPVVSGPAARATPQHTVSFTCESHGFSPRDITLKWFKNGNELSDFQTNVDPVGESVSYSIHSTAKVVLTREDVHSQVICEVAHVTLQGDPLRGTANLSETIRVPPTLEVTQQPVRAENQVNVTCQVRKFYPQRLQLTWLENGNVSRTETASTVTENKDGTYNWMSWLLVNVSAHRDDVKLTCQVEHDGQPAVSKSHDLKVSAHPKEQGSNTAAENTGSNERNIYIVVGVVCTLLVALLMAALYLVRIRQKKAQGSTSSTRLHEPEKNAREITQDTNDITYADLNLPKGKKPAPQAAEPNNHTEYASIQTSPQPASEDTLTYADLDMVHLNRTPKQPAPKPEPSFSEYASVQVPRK
T1 sequence (Q08722 whole entry, looked up, the tested form may be a part): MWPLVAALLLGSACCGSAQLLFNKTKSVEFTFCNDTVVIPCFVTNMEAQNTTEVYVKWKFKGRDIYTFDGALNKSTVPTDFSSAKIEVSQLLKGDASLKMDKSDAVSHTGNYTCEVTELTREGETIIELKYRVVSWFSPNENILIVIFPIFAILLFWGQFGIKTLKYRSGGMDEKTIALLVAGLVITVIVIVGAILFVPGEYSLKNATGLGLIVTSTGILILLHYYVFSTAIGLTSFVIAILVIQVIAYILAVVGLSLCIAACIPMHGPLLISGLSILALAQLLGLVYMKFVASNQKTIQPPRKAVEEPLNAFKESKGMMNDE
Sequence of Atrial natriuretic peptide receptor 1 (Homo sapiens) (P16066 whole entry, looked up): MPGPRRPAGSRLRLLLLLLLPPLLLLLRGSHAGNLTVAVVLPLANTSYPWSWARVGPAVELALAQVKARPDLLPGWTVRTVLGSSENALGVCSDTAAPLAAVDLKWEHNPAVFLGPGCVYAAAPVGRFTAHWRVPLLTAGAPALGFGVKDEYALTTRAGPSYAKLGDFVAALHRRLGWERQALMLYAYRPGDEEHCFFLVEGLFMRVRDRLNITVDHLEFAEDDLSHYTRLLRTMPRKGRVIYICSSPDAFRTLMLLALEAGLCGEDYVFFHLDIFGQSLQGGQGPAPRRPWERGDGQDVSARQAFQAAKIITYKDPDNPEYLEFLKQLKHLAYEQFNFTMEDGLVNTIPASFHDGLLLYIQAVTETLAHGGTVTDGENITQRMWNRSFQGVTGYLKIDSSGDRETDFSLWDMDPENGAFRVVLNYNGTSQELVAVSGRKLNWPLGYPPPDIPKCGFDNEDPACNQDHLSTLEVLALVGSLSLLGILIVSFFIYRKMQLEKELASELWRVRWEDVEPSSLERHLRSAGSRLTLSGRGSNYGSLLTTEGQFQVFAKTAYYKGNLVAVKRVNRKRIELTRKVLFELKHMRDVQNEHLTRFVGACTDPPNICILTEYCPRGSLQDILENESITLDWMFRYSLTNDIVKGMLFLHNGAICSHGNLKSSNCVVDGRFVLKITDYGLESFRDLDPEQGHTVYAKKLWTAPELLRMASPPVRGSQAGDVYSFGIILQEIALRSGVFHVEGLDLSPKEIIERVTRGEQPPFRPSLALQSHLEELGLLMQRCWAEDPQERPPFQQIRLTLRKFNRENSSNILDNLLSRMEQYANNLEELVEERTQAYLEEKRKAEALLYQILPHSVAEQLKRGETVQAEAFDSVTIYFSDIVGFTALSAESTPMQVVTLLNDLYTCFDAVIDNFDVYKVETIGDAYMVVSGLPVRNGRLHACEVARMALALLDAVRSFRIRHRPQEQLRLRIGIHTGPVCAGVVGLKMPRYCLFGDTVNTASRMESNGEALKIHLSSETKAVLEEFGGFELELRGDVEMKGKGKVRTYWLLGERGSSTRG
Sequence of Atrial natriuretic peptide receptor 2 (Homo sapiens) (P20594 whole entry, looked up): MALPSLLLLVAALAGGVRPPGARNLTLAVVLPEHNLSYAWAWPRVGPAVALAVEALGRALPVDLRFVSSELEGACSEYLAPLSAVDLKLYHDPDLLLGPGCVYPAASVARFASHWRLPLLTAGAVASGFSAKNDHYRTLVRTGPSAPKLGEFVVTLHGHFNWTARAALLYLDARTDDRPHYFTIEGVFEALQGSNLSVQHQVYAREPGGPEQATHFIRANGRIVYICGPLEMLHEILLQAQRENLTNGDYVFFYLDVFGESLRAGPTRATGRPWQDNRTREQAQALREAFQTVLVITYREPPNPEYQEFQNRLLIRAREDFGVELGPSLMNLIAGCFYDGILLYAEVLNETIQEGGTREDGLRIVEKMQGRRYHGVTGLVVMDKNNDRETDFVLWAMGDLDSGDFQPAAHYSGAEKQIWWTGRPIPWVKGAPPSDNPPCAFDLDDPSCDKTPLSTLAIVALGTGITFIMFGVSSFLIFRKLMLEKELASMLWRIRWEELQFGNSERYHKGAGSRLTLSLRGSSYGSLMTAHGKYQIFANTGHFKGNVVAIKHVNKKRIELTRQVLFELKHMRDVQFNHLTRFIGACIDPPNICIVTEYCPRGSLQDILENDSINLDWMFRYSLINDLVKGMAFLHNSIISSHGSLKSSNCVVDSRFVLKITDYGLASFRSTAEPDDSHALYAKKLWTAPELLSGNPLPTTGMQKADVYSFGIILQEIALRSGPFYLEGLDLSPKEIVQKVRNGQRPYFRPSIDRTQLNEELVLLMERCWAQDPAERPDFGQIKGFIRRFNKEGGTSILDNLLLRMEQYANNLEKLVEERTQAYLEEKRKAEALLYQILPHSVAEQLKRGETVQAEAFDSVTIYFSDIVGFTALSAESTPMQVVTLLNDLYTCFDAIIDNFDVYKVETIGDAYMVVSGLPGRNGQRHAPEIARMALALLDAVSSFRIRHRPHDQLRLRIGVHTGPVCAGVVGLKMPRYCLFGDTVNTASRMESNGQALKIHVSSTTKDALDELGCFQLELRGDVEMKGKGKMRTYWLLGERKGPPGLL

Oc1ccc(C2CCN(c3ccnc4ccccc34)CC2)cc1O
inactive: [1]

O=C(N[C@@H](c1ccccc1)[C@@H]1CCCCN1)c1cccc(C(F)(F)F)c1Cl
inactive: [1]

NC(N)=Nc1nc(CSCC/C(N)=N/S(N)(=O)=O)cs1
not listed: [7]
inactive: all other assays above

CCN(CC)CCOC(=O)c1ccc(N)cc1
inactive: all assays above
